# Source: PubChem BioAssay (NCATS)
# A number with no mark means an inactive call. Records with an inconclusive call do not appear. A call without a number means that no potency is given here. Active and inactive are the calls of the source. Calls come from the whole dose curve; as a rule, active = well fitted curve in the direction sought with a large enough effect; inconclusive = small, poorly fitted or top-dose-only effect, or another doubt; inactive = no such curve, though single readings can be large; an effect the other way counts as inactive or inconclusive.
# Tests used:
# [1] = system: Zika virus NS2B-NS3 protease (linked); experiment: 384 well plate NINDS AMC confirmatory qHTS for Zika virus inhibitors (AID 1347163); note: nearly all actives have a fitted effect of over 50% in size; note: potency is the fitted concentration of half-maximal effect;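 for activity change, negative = inhibition: fluorescence of AMC released from Ac-VKTGKR-AMC peptide cleaved by the protease; top concentration of the series differs between compounds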
# How it was run: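 Linked NS2B-NS3 protease (final 5 nM, 30 nM or 60 nM) was preincubated with compounds (final up to 1 mM) for ~15 minutes. Ac-VKTGKR-AMC substrate (final 30 microM) then reacted for 25 minutes at room temperature in the dark. Fluorescence (ex 355/em 460 nm) was normalized to no-enzyme and no-inhibitor controls.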
# [2] = Vero cells viability qHTS for Zika virus inhibitors (AID 1347167)
# How it was run: (§1)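 Cells seeded at 2.5 x 10^5 cells/mL in DMEM with 4% FBS and attached overnight at 37 degrees C, then exposed to compound for 24 to 48 hours. Viability read as ATP content by CellTiter Glo luminescence.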
# [3] = HepG2 cells viability qHTS for Zika virus inhibitors (AID 1347168)
# How it was run: as §1
# [4] = qHTS to identify inhibitors of the type 1 interferon - major histocompatibility complex class I in skeletal muscle: primary screen against the NCATS Pharmaceutical Collection (AID 1347407);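 note: luminescence of HiBiT knocked into endogenous HLA-B as interferon-induced MHC class I level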
# How it was run: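 Immortalized human myoblasts (C25cl48) with HiBiT knocked into endogenous HLA-B*08:01 were stimulated with 4.0 ng/ml IFN-beta and treated with compounds ([…] top 46 uM) for 24 hrs at 37 C. HiBiT lytic luminescence read.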
# [5] = target: Protein phosphatase 1D (Homo sapiens) (UniProt O15297); experiment: RapidFire Mass Spectrometry qHTS Assay for Modulators of WT P53-Induced Phosphatase 1 (WIP1) (AID 1347424);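 note: amount of dephosphorylated VEPPL-S-QETFS peptide product formed by WIP1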; note: potency is the fitted concentration of half-maximal effect; for activity change, negative = inhibition: series mostly up to about 63 µM
# How it was run: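 10 nM WIP1 preincubated with compounds 1 hr at room temperature in pH 7.5 Tris buffer with 30 mM MgCl2, 1 mM TCEP; 2 uM VEPPL-pS-QETFS phosphopeptide for 5 min, formic acid quench; dephosphorylated product quantified by RapidFire MS against labelled standard.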
# [6] = system: Zika virus NS2B-NS3 protease (linked construct); experiment: 384 well plate NINDS Rhodamine confirmatory qHTS for Zika virus inhibitors (AID 1347164);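 note: fluorescence from protease cleavage of Ac-LKRR-rhodamine 110 substrate; nearly all actives have a fitted effect of over 65% in size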; note: potency is the fitted concentration of half-maximal effect; for activity change, negative = inhibition: top concentration of the series differs between compounds
# How it was run: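 Linked NS2B-NS3 protease (final 5, 30 or 60 nM) preincubated ~15 minutes with compounds, then 10 microM Ac-LKRR-Rhodamine 110 added. Fluorescence (485/538 nm) read after 25 minutes at room temperature, normalized to no-enzyme and no-inhibitor controls.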
# [7] = Tertiary RLuc qRT-PCR qHTS assay for Zika virus inhibitors (AID 1347169); note: nearly all actives have a fitted effect of over 55% in size; note: potency is the fitted concentration of half-maximal effect; for activity change, negative = inhibition: top concentration of the series differs between compounds
# How it was run: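 Vero cells (1,000/well) infected with recombinant ZIKV-RLuc (Cambodian) at MOI 1-2 after compound addition, 48-72 hrs at 37 degrees C. Live-cell Renilla luciferase substrate added; luminescence read after 1-1.5 hrs.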
# [8] = qHTS to identify inhibitors of the type 1 interferon - major histocompatibility complex class I in skeletal muscle: primary screen against the NCATS Mechanism Interrogation Plate v5.0 (MIPE) Libary (AID 1347411); note: nearly all actives have a fitted effect of over 65% in size; note: potency is the fitted concentration of half-maximal effect
# How it was run: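 Immortalized human myoblasts (C25cl48) with HiBit knocked into endogenous HLA-B*08:01 were stimulated with 4 ng/ml IFN-beta and given compounds in 11-point 1:3 titration from 46 uM. After 24 h at 37 C, lytic HiBiT luminescence was read.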
# [9] = qHTS for inhibitors of adenylyl cyclases using a fission yeast platform: a pilot screen against the NCATS LOPAC library (AID 1347410)
# How it was run: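 S. pombe CHP2027 (AC9-GNAS-PDE4D2) carrying PKA-repressed fbp1-GFP, incubated 18 h at 30C in EMM with LOPAC compounds at up to 57 uM. GFP gain-of-signal read by laser scanning cytometry; DMSO negative control.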
# [10] = target: Lysine-specific demethylase 5B (Homo sapiens) (UniProt Q9UGL1); experiment: Optimization screen for KDM5B Histone Demethylases FDH coupled qHTS against the LOPAC library (AID 1347166)
# How it was run: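 KDM5BDeltaAP (200nM final) preincubated 10 min with compound, then 12.5uM H3K4Me3, 25uM a-ketoglutarate, ascorbate, Fe(II), NAD+ and FDH added; 50mM HEPES pH 7.5, 0.01% Tween-20. NADH fluorescence (340/450 nm) change over 30 min, room temperature.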
# Protein phosphatase 1D (Homo sapiens), sequence (O15297 whole entry, looked up): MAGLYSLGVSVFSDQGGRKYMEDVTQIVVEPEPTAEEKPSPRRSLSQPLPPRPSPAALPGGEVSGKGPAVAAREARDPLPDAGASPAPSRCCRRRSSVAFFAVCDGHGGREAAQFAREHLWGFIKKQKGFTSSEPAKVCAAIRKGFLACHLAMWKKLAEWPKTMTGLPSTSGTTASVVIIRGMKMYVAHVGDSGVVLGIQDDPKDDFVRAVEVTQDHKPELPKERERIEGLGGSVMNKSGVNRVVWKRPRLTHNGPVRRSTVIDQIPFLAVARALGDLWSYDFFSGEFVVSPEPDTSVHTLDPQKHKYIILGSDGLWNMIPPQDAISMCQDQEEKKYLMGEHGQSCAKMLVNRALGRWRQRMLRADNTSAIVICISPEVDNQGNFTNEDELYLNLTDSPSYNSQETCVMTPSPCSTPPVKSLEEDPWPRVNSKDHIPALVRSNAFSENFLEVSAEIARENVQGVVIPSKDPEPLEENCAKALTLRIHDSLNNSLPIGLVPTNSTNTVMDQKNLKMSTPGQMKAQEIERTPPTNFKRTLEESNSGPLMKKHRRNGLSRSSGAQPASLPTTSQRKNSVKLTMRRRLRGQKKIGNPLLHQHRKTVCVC
# Lysine-specific demethylase 5B (Homo sapiens), sequence (Q9UGL1 whole entry, looked up): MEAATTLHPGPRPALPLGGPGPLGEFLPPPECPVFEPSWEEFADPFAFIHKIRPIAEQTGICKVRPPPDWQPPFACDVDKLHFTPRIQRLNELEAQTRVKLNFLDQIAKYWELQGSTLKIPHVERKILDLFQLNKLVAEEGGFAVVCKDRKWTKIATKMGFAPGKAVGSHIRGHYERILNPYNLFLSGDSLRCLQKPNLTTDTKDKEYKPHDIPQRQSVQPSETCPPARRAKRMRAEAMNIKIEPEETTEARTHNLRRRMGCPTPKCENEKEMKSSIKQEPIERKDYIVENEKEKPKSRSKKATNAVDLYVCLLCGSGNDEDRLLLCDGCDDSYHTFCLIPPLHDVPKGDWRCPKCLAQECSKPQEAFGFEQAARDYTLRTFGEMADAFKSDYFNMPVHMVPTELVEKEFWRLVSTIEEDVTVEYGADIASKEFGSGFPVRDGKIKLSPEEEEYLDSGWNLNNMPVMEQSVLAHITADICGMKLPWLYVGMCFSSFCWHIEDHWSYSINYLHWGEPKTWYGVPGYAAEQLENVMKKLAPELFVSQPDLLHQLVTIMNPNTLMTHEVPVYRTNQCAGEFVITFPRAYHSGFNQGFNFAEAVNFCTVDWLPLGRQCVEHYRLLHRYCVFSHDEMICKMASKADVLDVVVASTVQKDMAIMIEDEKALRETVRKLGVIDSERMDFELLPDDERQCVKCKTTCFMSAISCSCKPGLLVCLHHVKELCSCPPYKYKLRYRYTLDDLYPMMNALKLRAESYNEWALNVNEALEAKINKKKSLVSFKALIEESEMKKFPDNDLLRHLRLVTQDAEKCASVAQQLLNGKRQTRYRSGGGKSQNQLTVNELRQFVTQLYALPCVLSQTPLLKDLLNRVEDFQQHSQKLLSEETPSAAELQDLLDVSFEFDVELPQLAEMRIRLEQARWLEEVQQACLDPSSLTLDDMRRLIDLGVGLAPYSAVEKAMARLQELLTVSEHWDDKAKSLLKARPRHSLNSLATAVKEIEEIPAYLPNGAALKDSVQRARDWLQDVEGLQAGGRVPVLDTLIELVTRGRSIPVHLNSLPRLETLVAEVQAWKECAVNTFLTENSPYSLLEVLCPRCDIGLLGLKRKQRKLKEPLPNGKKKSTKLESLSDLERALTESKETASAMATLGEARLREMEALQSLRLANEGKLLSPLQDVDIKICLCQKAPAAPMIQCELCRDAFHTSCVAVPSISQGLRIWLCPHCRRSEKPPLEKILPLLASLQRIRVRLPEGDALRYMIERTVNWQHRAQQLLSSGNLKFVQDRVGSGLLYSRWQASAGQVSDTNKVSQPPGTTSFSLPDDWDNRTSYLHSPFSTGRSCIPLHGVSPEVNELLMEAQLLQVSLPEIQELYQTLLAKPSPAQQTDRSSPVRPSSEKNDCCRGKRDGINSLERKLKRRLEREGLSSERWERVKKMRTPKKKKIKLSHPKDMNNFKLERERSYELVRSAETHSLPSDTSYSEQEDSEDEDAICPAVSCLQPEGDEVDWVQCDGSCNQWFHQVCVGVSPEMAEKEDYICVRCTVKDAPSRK
smiles,measurement,setting,value
O=C(Nc1cccc2c(=O)cc(-c3nn[nH]n3)oc12)c1ccc(OCCCCc2ccccc2)cc1,Potency,[1],28.2 µM (active)
same,outcome,[2],inactive
same,outcome,[3],inactive
same,outcome,[4],inactive
same,Potency,[5],15.8 µM (active)
OC[C@H]1O[C@@H](OCCc2ccc(O)cc2)[C@H](O)[C@@H](O)[C@H]1O,outcome,[4],inactive
same,Potency,[5],inactive
CN(C)CC[C@H](CSc1ccccc1)Nc1ccc(S(=O)(=O)NC(=O)c2ccc(N3CCN(Cc4ccccc4-c4ccc(Cl)cc4)CC3)cc2)cc1[N+](=O)[O-],Potency,[6],0.708 µM (active)
CC[C@H](C)n1cc(C)c2c(C(=O)NCc3c(C)cc(C)[nH]c3=O)cc(-c3ccc(N4CCNCC4)nc3)cc21,outcome,[2],inactive
same,outcome,[3],inactive
same,Potency,[7],inactive
same,Potency,[8],inactive
C=CCc1cccc(C=NNC(=O)CN2CCN(Cc3ccccc3)CC2)c1O,outcome,[9],inactive
O=C(O)Cc1cccc(OCCCN(Cc2cccc(C(F)(F)F)c2Cl)CC(c2ccccc2)c2ccccc2)c1,Potency,[6],28.2 µM (active)
same,outcome,[3],inactive
same,Potency,[8],inactive
CC(C)c1onc(-c2c(Cl)cccc2Cl)c1COc1ccc(C=Cc2cccc(C(=O)O)c2)c(Cl)c1,outcome,[3],inactive
N#CC1(c2cccc(C(=O)Nc3cc(Oc4ccc5nc(NC(=O)C6CC6)sc5n4)ccc3F)c2Cl)CC1,Potency,[6],50.1 µM (active)
same,outcome,[2],inactive
same,outcome,[3],inactive
same,Potency,[8],inactive
O=c1cc(-c2ccc(O)c(O)c2)oc2cc(O)cc(O)c12,Potency,[1],70.8 µM (active)
same,Potency,[6],inactive
same,"activity change, negative = inhibition",[7],46.1% [at 3.57 µM]
CN(C)CCN(Cc1ccc(Cl)cc1)c1ccccn1,outcome,[4],inactive
same,Potency,[5],inactive
COc1cc(Cl)cn2c(-c3cccc(NC4CNC4)n3)cnc12,outcome,[2],inactive
same,outcome,[3],inactive
same,Potency,[7],inactive
COc1nc(C)cnc1NS(=O)(=O)c1cccnc1-c1ccc(-c2nnco2)cc1,Potency,[8],inactive
COc1ccnc(CS(=O)c2nc3ccc(OC(F)F)cc3[nH]2)c1OC (centres undefined),outcome,[4],inactive
same,Potency,[8],inactive
same,Potency,[5],inactive
Fc1ccc(C(c2ccc(F)cc2)N2CCN(CC=Cc3ccccc3)CC2)cc1,outcome,[2],inactive
O=C(Nc1ccccc1)Nc1ccc(-c2ccc(C(=O)[C@H]3CCC[C@H]3C(=O)O)cc2)cc1,Potency,[1],inactive
same,Potency,[6],14.1 µM (active)
same,outcome,[2],inactive
same,outcome,[3],inactive
same,Potency,[7],inactive
COc1cc(Nc2nc3ccccc3nc2NS(=O)(=O)c2ccc(NC(=O)c3ccc(C)c(OC)c3)cc2)cc(OC)c1,Potency,[1],inactive
same,Potency,[6],8.91 µM (active)
same,outcome,[2],inactive
same,outcome,[3],inactive
same,Potency,[8],inactive
CCCCC[C@H](O)C=C[C@H]1[C@H](O)CC(=O)[C@H]1CCCCCCC(=O)O,outcome,[2],inactive
same,outcome,[3],inactive
same,Potency,[7],inactive
O=S(=O)(O)c1ccc2cc(N=Nc3cc(S(=O)(=O)O)c4cccnc4c3O)ccc2c1,Potency,[1],79.4 µM (active)
same,Potency,[6],0.562 µM (active)
same,outcome,[2],inactive
same,outcome,[3],inactive
same,Potency,[7],3.7 µM (active)
same,Potency,[8],inactive
CCOC(=O)[C@H](CCc1ccccc1)N[C@@H](C)C(=O)N1CCCC1C(=O)O (some centres undefined),outcome,[2],inactive
same,outcome,[3],inactive
same,Potency,[7],inactive
COc1ccc(-c2ccc3ncc4c(c3c2)n(-c2ccc(N3CCNCC3)c(C(F)(F)F)c2)c(=O)n4C)cn1,"activity change, negative = cytotoxicity",[2],-1.62% [at 4.93 µM]
same,"activity change, negative = cytotoxicity",[3],-5.65% [at 4.93 µM]
same,Potency,[8],0.147 µM (active)
CCCCOCCOc1nc(-c2ccc(C(=O)O)c(F)c2)sc1C,outcome,[2],inactive
same,outcome,[3],inactive
same,Potency,[7],inactive
same,Potency,[8],inactive
C[C@H]1O[C@@H](n2cc(F)c(=O)[nH]c2=O)[C@H](O)[C@H]1O,outcome,[10],inactive
Cc1nc(C(=O)NCC(=O)O)c(O)c2ccc(Oc3ccccc3)cc12,outcome,[2],inactive
same,outcome,[3],inactive
same,Potency,[7],inactive
same,Potency,[8],inactive
N#CC(c1ccc(Cl)cc1)c1c(Cl)cc(-n2ncc(=O)[nH]c2=O)cc1Cl (centres undefined),Potency,[6],35.5 µM (active)
same,outcome,[2],inactive
same,outcome,[3],inactive
same,Potency,[8],inactive
C[C@@H]1C[C@H]2[C@@H]3CCC4=CC(=O)C=C[C@]4(C)[C@@]3(F)[C@@H](O)C[C@]2(C)[C@@]1(O)C(=O)CO,outcome,[4],inactive
same,Potency,[8],inactive
same,Potency,[5],inactive
COc1ccc(-c2nc3ccc(C4=NNC(=O)CC4C)cc3[nH]2)cc1 (centres undefined),outcome,[4],inactive
same,Potency,[8],inactive
same,Potency,[5],inactive
OC(c1cc(C(F)(F)F)nc2c(C(F)(F)F)cccc12)C1CCCCN1 (centres undefined),outcome,[2],inactive
same,Potency,[7],16.5 µM (active)
C[C@H]1COC2=C1C(=O)C(=O)c1c2ccc2c1CCCC2(C)C,outcome,[2],inactive
same,outcome,[3],inactive
same,Potency,[7],inactive
Cc1ccc2c(c1)C(=O)[C@]1(O)CCN(c3ccccc3)C1=N2,Potency,[7],inactive
same,Potency,[8],inactive
c1cc(OCCN2CCCCC2)cc(-c2n[nH]c3ccc(-c4ncn[nH]4)cc23)c1,outcome,[2],inactive
same,outcome,[3],inactive
same,Potency,[7],inactive
same,Potency,[8],inactive
